Inconclusive results are not listed. The source made the active and inactive calls. Calls follow the shape of the dose curve; as a rule, active = well fitted cell-killing curve with a large enough effect; inconclusive = small, poorly fitted or top-dose-only effect, or effect the other way; inactive = flat fitted curve, though single readings scatter.
Columns and labels:
Test in all cases: Primary qHTS to identify gynecologic anti-cancer compounds using libraries of approved drugs and bioactive compounds (AID 1345084); also: nearly all actives have a fitted effect of over 55% in size
Conditions in all cases: Gynecologic cancer cell panel viability, ATPlite luminescence, 48 h; series mostly up to 57.5 µM
PA-1 = system: PA-1
Outline: (§1)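 Cells, 1,000 per well, were allowed to settle for 16 h at 37 C before compound addition. Five concentrations were tested for 48 h, and viability was read by ATPlite luminescence after 15 min at room temperature.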

SKOV3 = system: SKOV3
Outline: as §1

Tov-21-G = system: Tov-21-G
Outline: as §1

Tov112D = system: Tov112D
Outline: as §1

Measured: Potency
Potency is read from the fitted curve at half-maximal effect.

COc1cc(C(=O)OC[C@H]2O[C@@H](Oc3ccccc3/C=C/C(=O)O)[C@H](O)[C@@H](O)[C@@H]2O)cc(OC)c1OC
inactive: all assays above

Cc1noc(-c2ccc(-c3ccc(CC(=O)O)cc3)cc2)c1NC(=O)O[C@H](C)c1ccccc1
inactive: all assays above

CC(=O)OC1CC2(C)C3=CCC4(C)C5C(O)C(O)C(C(C)C)C5(C)CCC4(C)C3CCC2C(C)(C)C1OC1OC(CO)C(O)C(O)C1O (stereo not given)
inactive: all assays above

CC1(C)CC2C(O)c3cocc3CC(C)(O)C2C1 (stereo not given)
inactive: all assays above

OCc1ccc(O[C@@H]2O[C@H](CO)[C@@H](O)[C@H](O)[C@H]2O)cc1
inactive: all assays above

CC1CC(C(O)C(C)(C)O)OC2CC3(C)C4(C)CCC5C(C)(C)C(=O)CCC5(C)C4CCC3(O)C12O (stereo not given)
inactive: all assays above

COc1cc(O)c2c(c1)C1=C[C@H](O)[C@@H](O)C[C@]1(C)OC2=O
inactive: all assays above

Nc1nc(-n2cc(C(=O)O)c(=O)c3cc(F)c(N4CC(O)C4)c(Cl)c32)c(F)cc1F
inactive: all assays above

CC(C)O[C@@H]1O[C@H](CO)[C@@H](O)[C@H](O)[C@H]1O
inactive: all assays above

CC(C)(C)NCCCNC(=O)c1cccc(Br)c1
inactive: all assays above

OC[C@H]1O[C@@H](OC[C@H]2O[C@@H](OC/C=C/c3ccccc3)[C@H](O)[C@@H](O)[C@@H]2O)[C@@H](O)[C@@H]1O
inactive: all assays above

CC1(C)CC[C@]2(C(=O)O[C@@H]3O[C@H](CO)[C@@H](O)[C@H](O)[C@H]3O)CC[C@]3(C)C(=CCC4[C@@]5(C)C[C@@H](O)[C@H](O)[C@@](C)(CO)C5CC[C@]43C)C2[C@@H]1O (stereo not given in full)
inactive: all assays above

C[C@H](NC(=O)CCc1nc2ccccc2c(=O)[nH]1)c1ccccc1
inactive: all assays above

C=C(F)c1sc(CNCCCNc2cc(=O)c3ccccc3[nH]2)c(C)c1Br
inactive: all assays above

CCOC(=O)CCN(C(=O)c1ccc2c(c1)nc(CNc1ccc(C(=N)N)cc1)n2C)c1ccccn1
inactive: all assays above

CC1(C(=O)O)CCCC2(C)C3=CCC4CC3(CCC12)CC4CO (stereo not given)
inactive: all assays above

CC1(C)CC[C@]2(C(=O)O[C@@H]3O[C@H](CO)[C@@H](O)[C@H](O)[C@H]3O)CC[C@]3(C)C(=CCC4[C@@]5(C)C[C@@H](O)[C@H](O)[C@](C)(C=O)C5CC[C@]43C)[C@@H]2[C@@H]1O (stereo not given in full)
inactive: all assays above

COc1cc2c(cc1OC)CC(=O)N(CCCNC[C@H]1Cc3cc(OC)c(OC)cc31)CC2
inactive: all assays above

CC(C)c1ccc2c(c1)C(=O)CC1[C@@](C)(C(=O)O)CCC[C@]21C (stereo not given in full)
inactive: all assays above

C[C@H]1CC[C@@H]2N(C1)C[C@@H]1[C@H]([C@@H](O)[C@H](O)[C@]3(O)[C@H]1C[C@@]14OC5(O)[C@@H](C[C@@H](O)[C@@H]31)[C@]4(C)CC[C@@H]5O)[C@]2(C)O
inactive: all assays above

CCC(C(=O)O)c1ccc(N2Cc3ccccc3C2=O)cc1 (stereo not given)
inactive: all assays above

Cc1ccc(C)c(OCCn2cc(C(=O)O)c3ccccc32)c1
inactive: all assays above

O=C(NCC(O)CO)c1ccncc1Nc1ccc(I)cc1F (stereo not given)
active: Tov-21-G 1.58 µM
inactive: all other assays above

C[C@@H]1O[C@@H](O[C@H]2[C@@H]3C=CO[C@@H](O[C@@H]4O[C@H](CO)[C@@H](O)[C@H](O)[C@H]4O)[C@@H]3[C@@]3(CO)O[C@@H]23)[C@H](OC(=O)/C=C/c2ccc(O)c(O)c2)[C@H](O)[C@H]1O
inactive: all assays above

CC(C)CN(C[C@@H](O)[C@H](Cc1ccccc1)NC(=O)O[C@@H]1CO[C@H]2OCC[C@H]21)S(=O)(=O)c1ccc(N)cc1
inactive: all assays above

C[C@H](Oc1ccc(S(C)(=O)=O)cc1C(=O)N1CCN(c2ncc(C(F)(F)F)cc2F)CC1)C(F)(F)F
inactive: all assays above

O=C1CC2(CCCC2)[C@H](O)C(=O)N1CCCCN1CCN(c2ncccn2)CC1
inactive: all assays above

CCOC(=O)c1sc(NC(=O)[C@H](C(C)C)n2c(=O)[nH]c3ccccc3c2=O)nc1C
inactive: all assays above

C[C@@H]1C(=O)O[C@H]2[C@@H](O)C34[C@H]5C[C@@H](C(C)(C)C)C36[C@@H](OC(=O)[C@@H]6O)O[C@@]4(C(=O)O5)[C@@]12O (stereo not given in full)
inactive: all assays above

COc1c2c(c(C)c3c1C(=O)OC3)O[C@@]1(C)CCC3(C(C)(C)O)OC(=O)CC[C@]3(C)[C@H]1C2 (stereo not given in full)
inactive: all assays above

COc1cc(Nc2nc3ccccc3nc2NS(=O)(=O)c2ccc(NC(=O)c3ccc(OC)c(C)c3)cc2)cc(OC)c1
inactive: all assays above

COC(=O)C1=CO[C@@H](O[C@@H]2O[C@H](CO)[C@@H](O)[C@H](O)[C@H]2O)[C@@H]2[C@@](C)(O)[C@@H](OC(=O)/C=C/c3ccc(O)cc3)C[C@]12O
inactive: all assays above

C=CC1C(OC2OC(CO)C(O)C(O)C2O)OC=C2C(=O)N3C(C(=O)O)Cc4c([nH]c5ccccc45)C3CC21 (stereo not given)
inactive: all assays above

CC[C@H](NC(=O)[C@H](CS(=O)(=O)CC1CC1)N[C@@H](c1ccc(F)cc1)C(F)(F)F)C(=O)C(=O)NC1CC1
inactive: all assays above

COCCOc1ccc(N2CCN(CCn3ncc4c3nc(N)n3nc(-c5ccco5)nc43)CC2)cc1
inactive: all assays above

CC(=O)OC1C(c2ccccc2)CCC(c2ccccc2)C1OC(C)=O (stereo not given)
inactive: all assays above

CCn1cc(NC(=S)Nc2cc(Cl)ccc2OC)c(C(N)=O)n1
inactive: all assays above

CC(O)/C=C/C1(O)C(C)C(O[C@@H]2O[C@H](CO)[C@@H](O)[C@H](O)[C@H]2O)C(O)CC1(C)C (stereo not given in full)
inactive: all assays above

C=C1CC[C@H]2[C@@](C)(CCC(O)[C@@]2(C)CO)[C@@H]1CCC1=CCOC1=O (stereo not given in full)
inactive: all assays above

O=C(Nc1ccn[nH]1)c1c(F)cccc1F
inactive: all assays above

CCc1ccc(Cc2ccc3c(c2)[C@]2(OC3)O[C@H](CO)[C@@H](O)[C@H](O)[C@H]2O)cc1
inactive: all assays above

O=C1NC(=O)C(c2cn(-c3ccccc3)nc2-c2ccc(F)cc2)N1 (stereo not given)
inactive: all assays above

CC(=O)N1CCc2ccc(O)c(OC3OC(COC4OCC(O)(CO)C4O)C(O)C(O)C3O)c2C1Cc1ccc(O)cc1 (stereo not given)
inactive: all assays above

C=C(C)C1Cc2cc(C(=O)OC3OC(CO)C(O)C(O)C3O)ccc2O1 (stereo not given)
inactive: all assays above

CC(=O)c1ccc(O[C@@H]2O[C@H](CO)[C@@H](O)[C@H](O)[C@H]2O)cc1
inactive: all assays above

CC(C)=CC/C=C(\C)[C@H]1CC[C@]2(C)[C@@H]1[C@H](O)C[C@@H]1[C@@]3(C)CC[C@H](O)C(C)(C)[C@@H]3[C@@H](O[C@@H]3O[C@H](CO)[C@@H](O)[C@H](O)[C@H]3O)C[C@]12C
inactive: all assays above

CC(C)(C)c1cc(Br)cc([C@H](CC(=O)O)NC(=O)CNC(=O)c2cc(O)cc(NC3=NCC(O)CN3)c2)c1 (stereo not given in full)
inactive: all assays above

c1ccc(-c2ncc(CN3CCN(c4ncccn4)CC3)[nH]2)cc1
inactive: all assays above

Cc1cc(Nc2ncc3cc(-c4c(Cl)cccc4Cl)c(=O)n(C)c3n2)ccc1F
active: PA-1 3.98 µM | SKOV3 3.55 µM | Tov-21-G 3.98 µM | Tov112D 3.55 µM

C=CC(C)(C)C12C=C(OC)C(=O)N3C(C(C)C)C(=O)NC31N(OC)c1ccccc12 (stereo not given)
inactive: all assays above

CC(C)(C)c1ccc(S(=O)(=O)Nc2ccc(Cl)cc2C(=O)c2cc[n+]([O-])cc2)cc1
inactive: all assays above

C=CC[C@]12C[C@@H](OC)C(=O)C(OC)=C1O[C@@H](c1cc(OC)c3c(c1)OCO3)[C@@H]2C
inactive: all assays above

CC1(C)[C@@H](O)CC[C@]2(C)[C@H]3CC=C4[C@@H]5C[C@](C)(C(=O)O)CC[C@]5(C)CC[C@@]4(C)[C@]3(C)CC[C@@H]12
inactive: all assays above

CC1=C2C3OC(=O)C(C)C3(O)CCC2(C)CCC1O (stereo not given)
inactive: all assays above

O=C(/C=C/c1ccc(O)cc1)OC1[C@H](O)CC(O)(C(=O)O)C[C@H]1O (stereo not given in full)
inactive: all assays above

Source: PubChem BioAssay (NCATS)
